About 79,000 compounds went through this panel and 15% of them were active in at least one assay; those are over-represented in the sample as a whole. Values without a mark were called inactive. The source made the active and inactive calls. No stated cut-off is given here; in the data, active means growth inhibition above about 70%; inactive means the rest.
Test: NCI Yeast Anticancer Drug Screen. Data for the mlh1 strain (AID 171);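 further: 0% = growth of vehicle-treated control cultures of the same strain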
Settings: S. cerevisiae mlh1 strain growth inhibition, stronger effect = higher value
Description: Growth inhibition of yeast strains with defined genetic alterations is measured as a screen for potential anti-cancer activity. Selected strains with alterations in DNA damage repair or cell cycle control were exposed to compounds and growth inhibition was measured relative to vehicle treated controls. The strain used in this assay is mlh1

| SMILES | growth inhibition (at 1.2 µM) | growth inhibition (at 3.7 µM) | growth inhibition (at 11.0 µM) | growth inhibition (at 33.0 µM) | growth inhibition (at 100.0 µM) |
| --- | --- | --- | --- | --- | --- |
| COc1cc([N+](=O)[O-])c2ncccc2c1Br | -10% | -5% | -3% | -3% | -4% |
| C/C(=N/NC(=S)Nc1ccccc1C)c1ccccn1 | -6% | -7% | -5% | -9% | -6% |
| CCOC(=S)SSSC(=S)OCC | 3% | 7% | 41% | 95% (active) | 99% (active) |
| CC1CCN(CCC(=O)c2ccc([N+](=O)[O-])cc2)CC1 | 1% | 7% | 9% | 30% | 39% |
| CCCCS/C(=C(/C#N)C(N)=O)c1cc2c([nH]1)CCCC2 | -13% | -19% | -30% | -36% | 54% |
| O=S(=O)(NC1CCCC(c2ccccc2)C1)c1ccccc1 (stereo not given) | -2% | 0% | -1% | 3% | 82% (active) |
| O=C(/C=C/c1ccsc1)c1cccs1 | 6% | 3% | -8% | 25% | 96% (active) |
| CCCCCCNCCCNc1c2cc(OC)ccc2nc2cccc([N+](=O)[O-])c12 | 4% | 2% | 16% | 86% (active) | 98% (active) |
